PubChem BioAssay (Tox21)
Results filed as inconclusive are left out. The source made the active and inactive calls. Unless noted, calls come from the whole dose curve; as a rule, active = well fitted curve in the direction sought with a large enough effect in the repeat runs; inconclusive = weak or mixed curves; inactive = no such curve, though single readings can be large; an effect the other way counts as inactive or inconclusive.

Assays:
[1] = qHTS assay to identify small molecule antagonists of the estrogen receptor beta (ER-beta) signaling pathway - cell viability counter screen (AID 1259382);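 note: HEK293T cells carrying ER-beta-UAS-bla reporter stimulated with estradiol; series mostly up to about 92 µM; nearly all actives have a fitted effect of over 55% in size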
Method in brief: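 Cells: ER-beta-UAS-bla HEK293T, 2,000/well, 2% CS-FBS, 6 hr settle. Cpd + E2 (1nM final), 16 hr, 37C/5% CO2. Bla FRET substrate 2 hr RT, then CellTiter-Glo 30 min RT, luminescence.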

[2] = target: Estrogen receptor (Homo sapiens) (UniProt P03372); assay: qHTS assay to identify small molecule agonists of the estrogen receptor alpha (ER-alpha) signaling pathway in the presence of an antagonist (AID 1259383; calls by dose curve; note: nearly all actives have a fitted effect of over 15% in size; note: potency is the fitted concentration of half-maximal effect; for activation: top concentration of the series differs between compounds)
Method in brief: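 VM7Luc4E2, endog. ER-alpha + 4×ERE-luc; charcoal-stripped FBS, phenol red-free, 5 d; 24hr plating; +10.0nM ICI-182,780 (final); cpds 15 conc, 22hr, 37C/5% CO2; ONE-Glo luminescence.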

[3] = qHTS assay to identify small molecule agonists or antagonists of the thyroid stimulating hormone receptor (TSHR) signaling pathway - wild type cell line counter screen (AID 1259384; calls by dose curve)
Method in brief: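 Counter screen in untransfected Hek293: compounds (15-point titration, triplicate) plus phosphodiesterase inhibitor Ro20-1724 added after 18 h plating; 30 min RT. Intracellular cAMP via competitive d2/cryptate immunoassay, 1 h incubation.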

[4] = target: Thyrotropin receptor (Homo sapiens) (UniProt P16473); assay: qHTS assay to identify small molecule antagonists of the thyroid stimulating hormone receptor (TSHR) signaling pathway (AID 1259385; calls by dose curve; note: nearly all actives have a fitted effect of over 20% in size)
Method in brief: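 Antagonist mode: compound-treated TSHR-expressing HEK293 cells were stimulated with 1.5 ng/mL TSH (final) in presence of Ro20-1724 for 30 min at RT. HTRF cAMP detection after 1 h; each compound tested at 15 concentrations, triplicate.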

[5] = qHTS assay to identify small molecule agonists of the estrogen receptor alpha (ER-alpha) signaling pathway in the presence of an antagonist - cell viability counter screen (AID 1259386);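 note: series mostly up to about 92 µM; cells exposed to compounds for 22 h at 37 °C before the viability read; nearly all actives have a fitted effect of over 30% in size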
Method in brief: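 VM7Luc4E2, stripped-serum pre-culture 5 d; 24hr plating; +ICI-182,780 10.0nM final; cpds 15 conc, 22hr, 37C/5% CO2; CellTiter-Fluor added at 21hr, fluorescence 1hr later.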

[6] = target: Progesterone receptor (Homo sapiens) (UniProt P06401); assay: qHTS assay to identify small molecule agonists of the progesterone receptor (PR) signaling pathway (AID 1346784; calls by dose curve; note: nearly all actives have a fitted effect of over 30% in size; note: potency is the fitted concentration of half-maximal effect)
Method in brief: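 Seed PR-UAS-bla HEK 293T cells (2% charcoal-stripped FBS), incubate 6 hr at 37C; add compounds in DMSO, 16 hr at 37C; add LiveBLAzer B/G substrate, 2 hr RT; read fluorescence intensity.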

[7] = target: Progesterone receptor (Homo sapiens) (UniProt P06401); assay: qHTS assay to identify small molecule antagonists of the progesterone receptor (PR) signaling pathway (AID 1346795; active = well fitted inhibition curve with a large enough effect in the signal ratio in the repeat runs, not every such curve was filed as active; the % refers to the signal ratio)
Method in brief: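 Screening used a GripTite HEK293T line with PR-responsive UAS-beta-lactamase. Cells were challenged with compound in the presence of 1 nM R5020 final for 16 hr at 37C; B/G FRET substrate, 2 hr room temperature, fluorescence.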

[8] = qHTS assay to identify small molecule agonists of the progesterone receptor (PR) signaling pathway - cell viability counter screen (AID 1346799; calls by dose curve; note: nearly all actives have a fitted effect of over 45% in size)
Method in brief: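 Using the same plates as the PR reporter screen, HEK293T PR-UAS-bla cells received compounds for 16 hr at 37C and were then lysed with CellTiter-Glo; luminescence was read 30 min later at room temperature.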

[9] = qHTS assay to identify small molecule antagonists of the TGF-beta/Smad signaling pathway - cell viability counter screen (AID 1346824); note: nearly all actives have a fitted effect of over 50% in size
Method in brief: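 Cytotoxicity counter-screen run in the same wells as the beta-lactamase Smad reporter read: CellTiter-Glo luminescence after 30 min at room temperature. HEK 293T SBE-bla cells had 5 hr compound exposure at 37 C with TGF-beta1 (0.25 ng/mL stock).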

[10] = qHTS assay to identify small molecule agonists of the TGF-beta/Smad signaling pathway (AID 1346859; active = well fitted activation curve with a large enough effect in the signal ratio in the repeat runs, not every such curve was filed as active; the % refers to the signal ratio; note: series mostly up to about 77 µM)
Method in brief: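 Beta-lactamase reporter activity downstream of Smad binding elements was measured in stably transfected HEK 293T cells; compounds were incubated for 5 hr, substrate for 2 hr at room temperature.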

[11] = target: Thyrotropin-releasing hormone receptor (Homo sapiens) (UniProt P34981); assay: qHTS assay to identify small molecule antagonists of the thyrotropin-releasing hormone receptor (TRHR) signaling pathway (AID 1346877; active = well fitted inhibition curve with a large enough effect in the repeat runs, not every such curve was filed as active; note: series mostly up to about 51 µM)
Method in brief: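 Intracellular calcium fluorescence, read kinetically every second over 3 min, reports TRH-evoked signalling in HEK293 cells carrying TRHR. Test compounds were added 5 min ahead of a 1 nM TRH challenge.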

[12] = target: Thyrotropin-releasing hormone receptor (Homo sapiens) (UniProt P34981); assay: qHTS assay to identify small molecule agonists of the thyrotropin-releasing hormone receptor (TRHR) signaling pathway (AID 1346891; calls by dose curve;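 note: HEK293 cells expressing TRHR with calcium dye readout; series mostly up to about 58 µM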)
Method in brief: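 Overnight-plated (18 h, 37 °C, 5% CO2) TRHR-Hek293 cells; 2 h calcium dye at 37 °C; compound in DMSO; 3-min kinetic fluorescence read.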

[13] = Human pregnane X receptor (PXR) small molecule agonists, qHTS cell viability counter screen (AID 1346977); note: nearly all actives have a fitted effect of over 50% in size
Method in brief: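 After a 5hr pre-incubation, PXR-Luc HepG2 cells received compounds plus positive control in DMSO and were kept 24hr at 37C. Cell viability was quantified by fluorescence from CellTiter-Fluor added for the final hour.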

[14] = Caspase-3/7 induction in HepG2 cells by small molecules, qHTS assay (AID 1346978); note: nearly all actives have a fitted effect of over 15% in size
Method in brief: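 Caspase-3/7 induction was measured by Caspase-Glo 3/7 luminescence (30 min, room temperature) after a 17 hr compound exposure of wild-type HepG2 cells seeded at 2,000 per well and pre-incubated 5 hr.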

[15] = Caspase-3/7 induction in CHO-K1 cells by small molecules, qHTS assay (AID 1346980); note: nearly all actives have a fitted effect of over 15% in size
Method in brief: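 Luminescent Caspase-Glo 3/7 read (30min, room temperature) quantified apoptosis induction. Cells were wild-type CHO-K1, treated with compound for 17hr at 37 C and 5% CO2.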

[16] = Caspase-3/7 induction in HepG2 cells by small molecules, qHTS cell viability counter screen (AID 1346981); note: series mostly up to about 92 µM; nearly all actives have a fitted effect of over 30% in size
Method in brief: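 HepG2, WT, 2,000 cells/well; 5 hr pre-incubation 37 C/5% CO2; compound pin-transferred from DMSO; 16 hr exposure; CellTiter-Fluor, 1 hr; fluorescence read.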

[17] = target: Nuclear receptor subfamily 1 group I member 2 (Homo sapiens) (UniProt O75469); assay: Human pregnane X receptor (PXR) small molecule agonists, qHTS assay (AID 1346982); note: nearly all actives have a fitted effect of over 35% in size
Method in brief: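 Luciferase signal from ONE-Glo (30 min, room temperature) measured activation of hPXR-driven CYP3A4 reporter expression in PXR-Luc HepG2 cells treated with compounds for 24 hr at 37 C.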

[18] = Caspase-3/7 induction in CHO-K1 cells by small molecules, qHTS cell viability counter screen (AID 1346979); note: nearly all actives have a fitted effect of over 35% in size
Method in brief: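 Multiplexed with Caspase-Glo 3/7 in CHO-K1 cells, this counter screen added CellTiter-Fluor after 16hr of compound exposure and recorded fluorescence 1hr later.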

[19] = qHTS assay to identify small molecule agonists of the TGF-beta/Smad signaling pathway - cell viability counter screen (AID 1346829); note: top concentration of the series differs between compounds; nearly all actives have a fitted effect of over 45% in size
Method in brief: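 HEK 293T SBE-bla line, 5 hr compound exposure at 37 C, multiplexed CellTiter-Glo viability read by luminescence.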

[20] = qHTS assay to identify small molecule antagonists of the progesterone receptor (PR) signaling pathway - cell viability counter screen (AID 1346798); note: series mostly up to about 92 µM; nearly all actives have a fitted effect of over 50% in size
Method in brief: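 Measures cytotoxicity in parallel with the PR antagonist reporter read: HEK293T PR-UAS-bla cells get compound and R5020 for 16 hr, and remaining viable cells are quantified by CellTiter-Glo luminescence.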

Measured: Potency

Sequence of Nuclear receptor subfamily 1 group I member 2 (Homo sapiens) (O75469 whole entry, looked up): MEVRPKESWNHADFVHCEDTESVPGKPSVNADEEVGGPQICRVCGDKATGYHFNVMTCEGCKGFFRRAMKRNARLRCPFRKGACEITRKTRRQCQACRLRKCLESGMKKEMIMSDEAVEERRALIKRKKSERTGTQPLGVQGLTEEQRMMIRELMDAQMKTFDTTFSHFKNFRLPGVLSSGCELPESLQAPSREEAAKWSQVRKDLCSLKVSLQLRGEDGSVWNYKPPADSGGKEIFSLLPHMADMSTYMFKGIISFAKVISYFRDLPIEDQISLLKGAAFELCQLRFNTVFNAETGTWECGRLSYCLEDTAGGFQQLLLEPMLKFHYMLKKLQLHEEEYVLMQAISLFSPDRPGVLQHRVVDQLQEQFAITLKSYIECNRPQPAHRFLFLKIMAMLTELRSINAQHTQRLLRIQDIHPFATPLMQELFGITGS
Sequence of Progesterone receptor (Homo sapiens) (P06401 whole entry, looked up): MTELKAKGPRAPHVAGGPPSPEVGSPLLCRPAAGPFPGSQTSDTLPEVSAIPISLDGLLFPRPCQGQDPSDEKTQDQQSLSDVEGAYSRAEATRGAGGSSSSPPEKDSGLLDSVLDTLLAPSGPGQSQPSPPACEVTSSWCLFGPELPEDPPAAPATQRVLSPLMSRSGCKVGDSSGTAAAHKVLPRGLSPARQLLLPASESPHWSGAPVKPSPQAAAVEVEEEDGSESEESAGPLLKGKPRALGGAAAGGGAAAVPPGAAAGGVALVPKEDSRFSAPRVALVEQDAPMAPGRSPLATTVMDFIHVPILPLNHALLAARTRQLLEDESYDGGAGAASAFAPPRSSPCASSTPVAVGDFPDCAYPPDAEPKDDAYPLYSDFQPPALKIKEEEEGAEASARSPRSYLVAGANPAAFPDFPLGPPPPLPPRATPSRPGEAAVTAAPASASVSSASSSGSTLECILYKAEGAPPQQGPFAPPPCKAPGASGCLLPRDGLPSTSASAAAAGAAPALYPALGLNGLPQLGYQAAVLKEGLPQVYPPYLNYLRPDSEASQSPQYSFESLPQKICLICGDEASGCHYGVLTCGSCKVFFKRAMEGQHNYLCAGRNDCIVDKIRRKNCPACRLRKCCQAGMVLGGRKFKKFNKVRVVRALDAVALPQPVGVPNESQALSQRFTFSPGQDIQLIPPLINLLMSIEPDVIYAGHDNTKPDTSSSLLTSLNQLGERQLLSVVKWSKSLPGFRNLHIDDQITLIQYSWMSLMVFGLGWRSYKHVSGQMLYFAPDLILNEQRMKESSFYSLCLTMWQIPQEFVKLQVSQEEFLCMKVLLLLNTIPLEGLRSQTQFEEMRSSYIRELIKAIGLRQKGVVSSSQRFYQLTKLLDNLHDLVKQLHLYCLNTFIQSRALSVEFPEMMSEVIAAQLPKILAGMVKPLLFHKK
Sequence of Thyrotropin receptor (Homo sapiens) (P16473 whole entry, looked up): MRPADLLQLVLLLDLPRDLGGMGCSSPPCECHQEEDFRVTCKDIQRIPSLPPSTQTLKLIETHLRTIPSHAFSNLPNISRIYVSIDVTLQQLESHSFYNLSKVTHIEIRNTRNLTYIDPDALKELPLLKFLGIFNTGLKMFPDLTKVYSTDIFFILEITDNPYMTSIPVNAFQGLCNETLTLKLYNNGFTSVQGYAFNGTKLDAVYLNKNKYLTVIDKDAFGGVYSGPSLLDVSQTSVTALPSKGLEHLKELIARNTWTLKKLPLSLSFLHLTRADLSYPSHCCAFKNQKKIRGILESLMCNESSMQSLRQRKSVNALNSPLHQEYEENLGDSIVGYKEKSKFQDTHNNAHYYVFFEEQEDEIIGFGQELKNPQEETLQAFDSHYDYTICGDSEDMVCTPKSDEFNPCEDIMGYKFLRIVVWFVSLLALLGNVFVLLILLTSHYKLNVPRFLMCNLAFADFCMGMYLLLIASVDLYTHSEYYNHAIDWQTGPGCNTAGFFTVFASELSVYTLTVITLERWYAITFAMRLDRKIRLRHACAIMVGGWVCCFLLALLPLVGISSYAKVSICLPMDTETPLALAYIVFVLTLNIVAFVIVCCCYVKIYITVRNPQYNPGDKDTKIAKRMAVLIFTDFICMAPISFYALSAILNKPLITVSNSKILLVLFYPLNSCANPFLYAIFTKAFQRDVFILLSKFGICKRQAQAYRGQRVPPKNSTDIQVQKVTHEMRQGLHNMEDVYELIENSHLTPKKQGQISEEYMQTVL
Sequence of Estrogen receptor (Homo sapiens) (P03372 whole entry, looked up): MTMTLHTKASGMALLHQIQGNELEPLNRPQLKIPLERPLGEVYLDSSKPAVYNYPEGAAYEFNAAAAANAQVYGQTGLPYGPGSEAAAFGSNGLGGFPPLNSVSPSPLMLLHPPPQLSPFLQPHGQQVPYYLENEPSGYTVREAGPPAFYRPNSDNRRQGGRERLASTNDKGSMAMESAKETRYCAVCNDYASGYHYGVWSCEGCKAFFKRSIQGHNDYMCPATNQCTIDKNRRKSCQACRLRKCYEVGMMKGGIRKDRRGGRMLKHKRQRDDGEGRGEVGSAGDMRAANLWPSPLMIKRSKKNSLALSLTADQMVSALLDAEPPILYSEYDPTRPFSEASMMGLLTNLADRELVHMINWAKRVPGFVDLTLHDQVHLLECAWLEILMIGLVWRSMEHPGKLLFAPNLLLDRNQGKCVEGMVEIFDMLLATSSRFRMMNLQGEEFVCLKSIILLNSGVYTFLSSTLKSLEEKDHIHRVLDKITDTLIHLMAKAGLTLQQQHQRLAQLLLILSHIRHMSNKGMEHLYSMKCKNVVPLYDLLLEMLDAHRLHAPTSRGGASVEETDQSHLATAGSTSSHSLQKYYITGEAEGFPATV
Sequence of Thyrotropin-releasing hormone receptor (Homo sapiens) (P34981 whole entry, looked up): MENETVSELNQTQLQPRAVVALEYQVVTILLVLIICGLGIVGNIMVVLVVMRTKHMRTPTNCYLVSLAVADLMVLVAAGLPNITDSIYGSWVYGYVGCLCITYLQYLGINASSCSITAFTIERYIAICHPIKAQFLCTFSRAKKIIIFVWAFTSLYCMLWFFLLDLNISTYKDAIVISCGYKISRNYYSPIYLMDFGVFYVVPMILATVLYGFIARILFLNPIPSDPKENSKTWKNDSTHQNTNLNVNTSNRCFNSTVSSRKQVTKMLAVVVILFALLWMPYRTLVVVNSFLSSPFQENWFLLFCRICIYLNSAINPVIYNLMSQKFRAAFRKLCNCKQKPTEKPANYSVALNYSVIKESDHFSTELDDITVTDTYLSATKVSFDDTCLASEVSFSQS

CCNC(=O)C(C)OC(=O)Nc1ccccc1 (stereo unspecified)
not listed: [18] | [19] | [20]
inactive: all other assays above

CC(=O)O[C@@H]1CC2C3CCc4cc(OC(=O)c5ccccc5)ccc4C3CCC2(C)[C@H]1OC(C)=O (stereo partly specified)
active: [2] 0.0473 µM
not listed: [7] | [19] | [20]
inactive: all other assays above

CCCCN1C(=O)c2ccccc2C1=O
not listed: [12] | [20]
inactive: all other assays above

CC/C=C\CCOC(=O)c1ccccc1
not listed: [6] | [7] | [12]
inactive: all other assays above

C[C@]12C=CC(=O)C=C1[C@@H](F)C[C@@H]1[C@@H]2[C@@H](O)C[C@@]2(C)[C@H]1CC[C@]2(O)C(=O)CO
not listed: [6] | [7]
inactive: all other assays above

CCCCC(O)/C=C(C)/C=C/C=C/C(=O)N1CCCC1=O (stereo unspecified)
not listed: [5] | [8] | [17] | [20]
inactive: all other assays above

CN(C)CCc1c[nH]c2ccc(C[C@H]3COC(=O)N3)cc12
not listed: [7] | [8] | [12] | [18]
inactive: all other assays above

COC(=O)N/N=C/c1c[n+]([O-])c2ccccc2[n+]1[O-]
not listed: [4] | [5] | [8] | [12] | [17]
inactive: all other assays above

CCN1CCN(C(=O)N[C@@H](C(=O)N[C@@H]2C(=O)N3C(C(=O)O)=C(CSc4nnnn4C)CS[C@H]23)c2ccc(O)cc2)C(=O)C1=O
not listed: [6] | [7] | [9] | [19]
inactive: all other assays above

COC(=O)c1ccc(C(=O)O)cc1
not listed: [5] | [7] | [8] | [11] | [12]
inactive: all other assays above

CC(CC(=O)Cl)CC(C)(C)C (stereo unspecified)
active: [6] 12.3 µM
not listed: [5] | [8] | [11] | [12] | [18]
inactive: all other assays above

CCC(=O)OCCOc1ccccc1
not listed: [5] | [19] | [20]
inactive: all other assays above

CC/C=C\CCCCCCCCCCOC(C)=O
not listed: [11] | [12] | [17] | [20]
inactive: all other assays above

CNC(C)=O
not listed: [8] | [20]
inactive: all other assays above

OCCC(F)(F)C(F)(F)C(F)(F)C(F)(F)C(F)(F)C(F)(F)F
not listed: [5] | [8] | [19] | [20]
inactive: all other assays above

CCCC(=O)OC
not listed: [20]
inactive: all other assays above
